Our source for the sensor-assay potency score (higher = more potent) values is the OligoGym collection.
Also: reference of the scale not given here.

The first assay addresses TPPP3. Put plainly: pooled miR-30 sensor sort-seq; sequence = guide strand. As to conditions: shRNA.
Consider TTGGTCGCCAGCTCTTCCAGGG, for which the sensor-assay potency score (higher = more potent) is -0.176. Still for that read-out and setting: next, TTTCCGTCAGCCACCTTGCAGT: -0.592; TTTTGCTTTAGTGACGCCCACA: -1.34.

The next assay has as its target TPRX1. The description is as above. The settings on record: shRNA.
The sequence TTCATTCACAGAGCCACCCTCC had a sensor-assay potency score (higher = more potent) of -0.83.

TAGGGGTAGGAGCAGCTCTGTG showed a sensor-assay potency score (higher = more potent) of -1.84. Still for that read-out and setting: next, TGAACCACACCTGCAGCTGTTG: -0.826; TTGCCCATAGAGTCATCCCCTT: -0.764.

For the sequence TGAAGTGAGGGAATAACTGGGT, the sensor-assay potency score (higher = more potent) came out at 0.243. Same read-out and setting: next, TTTCATTCACAGAGCCACCCTC: -0.302; TTCTTGGTACTGAGAGGTCATG: -1.73. The same measure, in the same setting: next, TGGTGGAGGCTGCAGATCGTGG: -1.98. The same measure, in the same setting: then TTGAACCACACCTGCAGCTGTT, with -0.741; and TTGGAGCTGGGACTGAGCCTGA, with -0.894.

TCGGGCTTGGGATCTGAGCTGG registered a sensor-assay potency score (higher = more potent) of -0.605. The same measure, in the same setting: next, TAGAGTCATCCCCTTCTTGGTA: -0.907.

The next assay concerns the target TRAFD1. The description is as above. The settings on record: shRNA.
The sequence TTTATGTCACTGAGAGACCTGG yielded a sensor-assay potency score (higher = more potent) of -0.674. Turning to TTATTCTGAATTGAAACCTGGG, the sensor-assay potency score (higher = more potent) came to 0.55. On the same count and under the same terms, next, TAACTGGTTACTTGCAGCCTGT: -0.902; TTCTATTGTGGAAAACATCTGA: 0.311; TTCCTGCTTAGTATCATCCAGG: -0.814. On to TTCTTCAAACAGATTATTCTGA, for which the sensor-assay potency score (higher = more potent) was 0.585. The same measure, in the same setting: then TTGCACTCTCTTCACCACCCTC, with -0.942; and TTGGTTGGTAGTTCTATTGTGG, with -0.193. The sequence TTGCAGTTGTCACACAGTCGAG gave a sensor-assay potency score (higher = more potent) of -1.47. TGCAGTTGTCACACAGTCGAGT came in with a sensor-assay potency score (higher = more potent) of -0.879. Same read-out and setting: next, TTTGCCTTTGCAGTTCTGCTGC: 0.136.

In another assay the target is TRAPPC2L. The description is as above. As to conditions: shRNA.
As to TACCTTGTAGTCCTCCGTGGGG, the sensor-assay potency score (higher = more potent) was -0.92.

Regarding TTGGAGTTGGTGACGTAGCCGT, the sensor-assay potency score (higher = more potent) was -0.459.

In turn, TTGCACATCACGTCTGTGTAGG displayed a sensor-assay potency score (higher = more potent) of 0.239. Same read-out and setting: then TAGTTGAGAGAACATGCACAGC, with -1.15; and TTCGTTGTCTCGAAGGGCTGTG, with 0.76; and TTGAGAGAACATGCACAGCTGC, with -0.482. The same measure, in the same setting: next, TTTCGTTGTCTCGAAGGGCTGT: 0.949; TTGTGTAGCTTCCGGAACATGC: -0.801; TGTAGCTTCCGGAACATGCTGC: 0.0954.

Regarding TATACCTTGTAGTCCTCCGTGG, the sensor-assay potency score (higher = more potent) amounted to 0.16.

For the sequence TTCAGCTCGTTCTCCGTAGGGG, the sensor-assay potency score (higher = more potent) came to 0.103. The same measure, in the same setting: then TGTGTAGGAGTTGTGTAGCTTC, with 0.492.
